# Measured values published in the supplement of paper PMC6555819.
# Assays:
# Test in all cases: PBM binding z-score (relative to random genomic background probes); higher = stronger binding; sequences stand for … in GC…GCGATTGACAGCGTAGAATGAAGG
# [1] = system: RARb homodimer (NR concentration 270 nM)
# Summary of the method: (§1)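 Ligand-free nuclear receptor dimers were applied to custom Agilent 4×180K protein-binding microarrays whose double-stranded probes carried direct-repeat seeds, single-nucleotide variants, half-site ablations and random human genomic background sequences in 34-nt variable regions. Incubation lasted 1 h. Binding z-scores were computed against the random background probes from regression-normalized fluorescence.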
# [2] = system: RARg:RXRa (NR concentration 270 nM, RXRa partner concentration 90 nM)
# Summary of the method: as §1
# [3] = system: RARg homodimer (NR concentration 270 nM)
# Summary of the method: as §1
# [4] = system: RXRa DBDmut IVT, anti-RXR (DBD mutation: RXRa K156A/R161A, NR concentration 90 nM)
# Summary of the method: as §1
# [5] = system: RXRa homodimer (NR concentration 180 nM)
# Summary of the method: as §1
# [6] = system: THRa:RXRa (NR concentration 90 nM, RXRa partner concentration 90 nM)
# Summary of the method: as §1
# [7] = system: THRa homodimer (NR concentration 90 nM)
# Summary of the method: as §1
# [8] = system: VDR homodimer (NR concentration 270 nM)
# Summary of the method: as §1
Sequence,PBM binding z-score [1],PBM binding z-score [2],PBM binding z-score [3],PBM binding z-score [4],PBM binding z-score [5],PBM binding z-score [6],PBM binding z-score [7],PBM binding z-score [8]
ACTATTAGTTGAGTTAGGGCAACCGATACGACGC,0.47,0.417,0.783,0.652,0.292,1.21,0.245,0.368
TATACAGGGTCAATGGCCAGAGTACGAATGTCGA,3.21,5,4.73,2.43,5.41,3.22,0.631,2.79
AGTCAAAGTTCATCTAGGTAACCTAAGATATGCT,4.08,5.61,6.14,4.79,4.87,3.21,0.817,5.75
GCTGCTAGGCCAGGTTGGTCAGCTAACGGGTACG,6.85e-05,-0.5,-0.124,-0.332,-0.773,-0.787,-1.23,-0.861
CCTCGGAGGACAACAGGAGGTAAGAGCTGCCAGA,0.361,0.652,1.09,-0.216,-0.00959,0.811,-0.12,-0.145
CGAAGTAGGTCATCCAGGACAGTGAATACATTGA,3.03,4.24,4.88,2.13,3.36,3.64,1.46,2.37
CTCGAAAGGTCGTGCTCAGGTAAGTATACCAAAC,2.92,4.8,4.35,2.12,5.15,3.62,0.655,1.17
